From PubChem BioAssay
In the library only some 14% were active in any assay of this set; here they are far more common.
AID923: qHTS Assay for Allosteric/Competitive Inhibitors of Caspase-1: Spectroscopic Profiling in AFC Spectral Region; compound fluorescence, AFC spectral region (405/520 nm); Potency, µM (doses to about 57.5 µM), without a hit: at the highest dose fluorescence increase, most hits filed as activators; 75,000 compounds, 1.1% hits; AID 923, 2007; further: potency means the concentration at half of the fitted maximal effect; 0% is about no effect
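Baseline compound fluorescence (AFC region, 405 nm ex/520 nm em) taken from the intercept of kinetic reads with 50 nM caspase-1 and 5 uM Ac-WEHD-AFC; normalized to an on-plate AFC standard curve; compounds titrated up to 57 uM.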
4-MU autofl: qHTS Assay for Spectroscopic Profiling in 4-MU Spectral Region | 59,000 compounds, 11% hits | compound autofluorescence, 340/450 nm, 4-MU equivalents; active compounds read high | max dye-equivalent concentration, M; in the data active means max dye-equivalent concentration above about 10 nM; inconclusive means mostly about 1.1 nM to 9.6 nM
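Compounds in 100 mM Tris, pH 8.0, sat 15 min at room temperature before fluorescence was read at 340 nm excitation/450 nm emission; a per-plate six-point 4-MU standard curve converted signals to dye-equivalent concentration at each compound concentration.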
A350 fluor: qHTS Assay for Spectroscopic Profiling in A350 Spectral Region. Compound autofluorescence, 340/450 nm, Alexa 350 dye-equivalents; active compounds read high. max dye-equivalent concentration, M. 59,000 compounds, 11% hits; in the data active means max dye-equivalent concentration above about 10 nM; inconclusive means mostly about 1.1 nM to 9.6 nM
HADH2 inh: qHTS Assay for Inhibitors of HADH2 (Hydroxyacyl-Coenzyme A Dehydrogenase, Type II) | 3-hydroxyacyl-CoA dehydrogenase type-2 (Homo sapiens), Q99714 | recombinant HADH2, NADH fluorescence, beta-hydroxybutyryl-CoA | Potency, µM (top dose mostly 57.1 µM), inactives show at the top dose activity change, negative = inhibition, actives largely listed as inhibitors | 73,000 compounds, 3.4% hits; further: potency means the concentration at half of the fitted maximal effect; on the % scale 0 is the no-effect control and ±100 the full control effect; nearly all actives have a fitted effect of over 60% in size
Target sequence (Q99714 whole entry, looked up, one chain of several): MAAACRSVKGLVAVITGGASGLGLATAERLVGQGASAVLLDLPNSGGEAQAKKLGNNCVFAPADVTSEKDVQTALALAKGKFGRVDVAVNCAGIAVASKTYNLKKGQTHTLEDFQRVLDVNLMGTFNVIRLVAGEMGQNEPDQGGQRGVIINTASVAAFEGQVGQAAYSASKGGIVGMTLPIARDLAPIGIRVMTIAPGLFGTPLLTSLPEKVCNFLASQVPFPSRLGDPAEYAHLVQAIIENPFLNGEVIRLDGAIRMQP
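Read-out: 360 nm excitation, 450 nm emission, kinetic over 4 min. Conditions: His-tagged human HADH2 20 nM, pH 9.0 Tris with Tween-20, 1 mM NAD+, 90 uM beta-hydroxybutyryl-CoA.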
HSD17B inhib: qHTS Assay for Inhibitors of HSD17B4, hydroxysteroid (17-beta) dehydrogenase 4; 75,000 compounds, 7.6% hits; recombinant HSD17B10, NADH fluorescence kinetic; Potency, µM (titrated, usually from 57.1 µM), for the others: at the highest dose activity change, negative = inhibition, actives largely listed as inhibitors; 3-hydroxyacyl-CoA dehydrogenase type-2 (Homo sapiens), Q99714;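 further: the protocol describes HADH2 (HSD17B10) and not the HSD17B4 of the title; potency means the concentration at half of the fitted maximal effect; on the % scale 0 is the no-effect control and ±100 the full control effect; nearly all actives have a fitted effect of over 70% in size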
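His-tagged E. coli-expressed HADH2 at 20 nM in 100 mM Tris-HCl pH 9.0 with 0.01 % Tween-20, preincubated 15 min with compound at room temperature. Reaction with 1 mM NAD+ and 90 uM beta-hydroxybutyryl coenzyme A; NADH fluorescence (360/450 nm) read kinetically over 4 min, last minus first point.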
CRE Fsk mod: Cell signaling CRE-BLA (Fsk stim) | Potency, µM (top dose mostly 38.2 µM), without a hit: at the top dose activity change, negative = inhibition, actives largely listed as activators | CHO CRE-bla reporter (cAMP response element driving beta-lactamase), forskolin EC10, beta-lactamase ratio | 71,000 compounds, 2.5% hits | AID 662, 2007; active means well fitted activation curve with a large enough effect in the signal ratio, with a control signal flat, not every such curve was filed as active; inconclusive means small, poorly fitted or top-dose-only effect, or effect the other way, or a change in a side signal; the % refers to the signal ratio; further: potency means the concentration at half of the fitted maximal effect; % of control where 0% means no effect
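The 460nm/530nm emission ratio after CCF4 loading defined %Activity, from which AC50 values were obtained. CRE-bla CHO cells received compound dilution series together with an EC10 level of NKH 477 for 3 hours at 37 degrees Celsius.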
* = called active by the depositor; [ ] = dose if it differs, or a comment. Unless noted, the call rests on the fitted dose curve; in most records, active means well fitted curve in the direction sought with a large enough effect; inconclusive means small, poorly fitted or top-dose-only effect, or another doubt; inactive means no such curve, though single readings can be large; an effect the other way counts as inactive or inconclusive.

How did COCCNC(=O)COc1ccc(OCCNC[C@@H](O)COc2ccccc2)cc1 do in these assays?
AID923: 2%; HADH2 inh: -14%; HSD17B inhib: 0%; CRE Fsk mod: -29%

Results for CC1(C)CCCC2(C)C3C(O)CC2(C)C(O)C31 (stereo not given) ?
AID923: -1%; HSD17B inhib: 4%

How did CC(=O)COc1cc(C)cc2oc(=O)c(C)c(C)c12 do in these assays?
AID923: 2%; 4-MU autofl: 3.2e-08M*; A350 fluor: 3.6e-08M*; HADH2 inh: 136%; HSD17B inhib: 25µM*; CRE Fsk mod: 15%

What do the screens show for `Cn1cccc1C(=O)N1CCC2(CCCN(Cc3ccccc3)C2)CC1`?
AID923: 0%; 4-MU autofl: inactive; A350 fluor: inactive; HADH2 inh: 2%; HSD17B inhib: 2%; CRE Fsk mod: inconclusive

What do the screens show for `CCOc1ccccc1Oc1c(C)oc2cc(OC(=O)N3CCOCC3)ccc2c1=O`?
AID923: -2%; HADH2 inh: 7%; HSD17B inhib: 2%; CRE Fsk mod: 8%

How did Cc1ccc2cc(-c3noc(C4CCCCC4)n3)c(=O)[nH]c2c1 do in these assays?
AID923: 2%; HADH2 inh: 3%; HSD17B inhib: inconclusive; CRE Fsk mod: 2%

Results for Cc1ccc(-n2c(SCC(=O)NCc3ccco3)nnc2-c2cccnc2)c(C)c1 ?
AID923: 1%; 4-MU autofl: inactive; A350 fluor: inactive; HADH2 inh: -11%; HSD17B inhib: 32µM*; CRE Fsk mod: inconclusive

How did CC(=O)C1=C(O)C(=O)N(Cc2ccco2)C1c1ccc(F)cc1 (stereo not given) do in these assays?
AID923: 1%; 4-MU autofl: inactive; A350 fluor: inactive; HADH2 inh: inconclusive; HSD17B inhib: -12%; CRE Fsk mod: -13%

How did CCCCCn1c(=O)[nH]c2cc(C(=O)NCCCN3CCC(C)CC3)ccc2c1=O do in these assays?
AID923: 0%; 4-MU autofl: 3.9e-08M*; A350 fluor: 3.8e-08M*; HADH2 inh: 12%; HSD17B inhib: 3.2µM*; CRE Fsk mod: 1%

What do the screens show for `CCCCn1c(CCC(=O)O)ccc1-c1cccs1`?
AID923: 21%; HADH2 inh: -23%; HSD17B inhib: 32µM*; CRE Fsk mod: -1%

Results for O=C1NC(c2ccccc2Cl)Nc2ccccc21 (stereo not given) ?
AID923: 6%; 4-MU autofl: 1.1e-06M*; A350 fluor: 7.9e-07M*; HADH2 inh: 32µM*; HSD17B inhib: 32µM*; CRE Fsk mod: -4%

How did O=C(COC(=O)c1n[nH]c2ccccc12)NC(=O)NCc1ccco1 do in these assays?
AID923: 1%; 4-MU autofl: inactive; A350 fluor: inactive; HADH2 inh: -9%; HSD17B inhib: 32µM*; CRE Fsk mod: -8%

How did Cc1ccc(C2=Nc3ccccc3S[C@@H](c3cccc([N+](=O)[O-])c3)C2)cc1 do in these assays?
AID923: 0%[11.5 µM]; 4-MU autofl: inactive; A350 fluor: inactive; HADH2 inh: inconclusive; HSD17B inhib: -11%[11.4 µM]; CRE Fsk mod: -14%[7.6 µM]

How did CCCN1Cc2cccc(C(=O)Nc3ccc(OC)c(OC)c3)c2C1=O do in these assays?
AID923: 1%; 4-MU autofl: 1.3e-08M*; A350 fluor: 1.8e-08M*; HADH2 inh: 3%; HSD17B inhib: 7%; CRE Fsk mod: -2%

Results for CCOc1ccccc1O[C@@H](c1ccccc1)[C@@H]1CNCCO1 ?
AID923: -2%; HADH2 inh: 6%; HSD17B inhib: 4%; CRE Fsk mod: -3%

How did Nc1nc(=S)c2ncn([C@H]3O[C@@H](CO)[C@@H](O)[C@@H]3O)c2[nH]1 do in these assays?
AID923: -3%[25.7 µM]; 4-MU autofl: inactive; A350 fluor: inactive; HADH2 inh: -24%[25.6 µM]; HSD17B inhib: -3%[25.6 µM]; CRE Fsk mod: 8%[17.1 µM]
